Sm TGR block: qHTS Assay for the Inhibitors of Schistosoma Mansoni Peroxiredoxins; Schistosoma mansoni thioredoxin glutathione reductase (TGR), Q962Y6; purified TGR, DTNB reduction, TNB absorbance 405 nm; Potency, µM (titrated, usually from 114 µM), without a hit: top-dose activity change, negative = inhibition, most hits filed as inhibitors; hit rate 3% among 360,000; also: nearly all actives have a fitted effect of over 60% in size
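First, TGR (20 nM dispensed) and NADPH were mixed with compound. Second, a 15 min room-temperature incubation followed. Third, further NADPH and then DTNB were added to start the reaction. Finally, TNB absorbance was monitored kinetically.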
LmPK inh: qHTS Assay for Inhibitors of Leishmania Mexicana Pyruvate Kinase (LmPK) | Q27686 | purified LmPK, Kinase-Glo ATP luminescence, 1 h | Potency, µM (highest dose often 57.5 µM), inactives show top-dose activity change, negative = inhibition, actives largely listed as inhibitors | hit rate 0.37% among 290,000 | AID 1721, 2009
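Purified LmPK (0.1 nM) converted ADP (0.1 mM) to ATP with PEP (0.5 mM) in imidazole buffer pH 7.2 with KCl and MgCl2, 1 h at room temperature. ATP was read by Kinase-Glo luminescence; data normalized to uninhibited and no-enzyme controls.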
Giardia FBPA inh-1: qHTS Assay for Inhibitors of Fructose-1,6-bisphosphate Aldolase from Giardia Lamblia; AID 2451, 2010; hit rate 0.71% among 290,000; A8B2U2; Potency, µM (top dose mostly 59.6 µM), for inactives: at the highest dose activity, negative = inhibition, actives largely listed as inhibitors; purified Giardia FBPA; also: nearly all actives have a fitted effect of over 55% in size
Target sequence (A8B2U2 whole entry, looked up): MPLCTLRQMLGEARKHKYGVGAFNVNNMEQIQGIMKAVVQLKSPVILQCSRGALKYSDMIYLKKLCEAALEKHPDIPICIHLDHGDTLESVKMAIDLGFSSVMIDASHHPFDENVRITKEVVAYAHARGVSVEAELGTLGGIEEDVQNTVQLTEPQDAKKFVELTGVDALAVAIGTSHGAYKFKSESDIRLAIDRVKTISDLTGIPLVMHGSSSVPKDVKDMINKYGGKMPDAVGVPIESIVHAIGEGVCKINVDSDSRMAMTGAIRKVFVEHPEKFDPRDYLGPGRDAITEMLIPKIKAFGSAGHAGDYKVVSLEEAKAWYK
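Giardia FBPA (40 nM reagent) was preincubated 10 min at RT with compound (up to 57.5 uM final), then substrate plus GAPDH/TPI/NAD/arsenate coupling system with diaphorase/resazurin was added; resorufin fluorescence (525/598 nm) was read after 20 min.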
Tb PYK inh: qHTS of Trypanosoma Brucei Inhibitors | hit rate 0.12% among 410,000 | AID 624173, 2012 | TbPYK enzyme, Kinase-Glo Plus ATP luminescence, 45 min | Potency, µM (top dose mostly 76.8 µM), for inactives: at the top dose activity, negative = inhibition, hits mostly inhibitors; also: nearly all actives have a fitted effect of over 50% in size
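Assay buffer: 50 mM TEA pH 7.2, 100 mM KCl, 10 mM MgCl2, 0.05% BSA, 0.01% Tween-20. Pyruvate kinase from T. brucei plus substrate met compound, then ADP (130 uM final). Luminescence was read post 45 min RT.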
RE007 growth inh: qHTS Assay for Inhibitors of the HIV-1 protein Vpr. AID 651644, 2012. Potency, µM (doses to about 92.2 µM), for the others: top-dose activity change, negative = less growth, most hits filed as inhibitors. hit rate 0.21% among 360,000. S. pombe RE007 Vpr strain, BacTiter-Glo ATP luminescence, 24 h; active = well fitted falling curve with a large enough effect; inconclusive = small, poorly fitted or top-dose-only effect; inactive = no such curve, though single readings can be large or run the other way; also: nearly all actives have a fitted effect of over 50% in size
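Fission yeast strain RE007, carrying one chromosomally integrated HIV-1 vpr copy, was seeded at OD 0.01 in PMG+AL medium with 23 nL pinned compound. After 24 h at 30 °C and 99% humidity, viability was read by BacTiter-Glo luminescence.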
Giardia growth: qHTS Assay for Inhibitors of Fructose-1,6-bisphosphate Aldolase from Giardia Lamblia: Giardia lamblia growth inhibition; shares compounds with Giardia FBPA inh-1; Giardia lamblia trophozoite growth inhibition; Potency, µM (highest dose often 57.5 µM), without a hit: at the highest dose activity change, negative = inhibition, most hits filed as inhibitors; hit rate 5% among 1,500; AID 2785, 2010;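 also: trophozoites exposed to compound for 48 h at 37 °C; nearly all actives have a fitted effect of over 70% in size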
Mammalian tox: qHTS Assay for Inhibitors of Fructose-1,6-bisphosphate Aldolase from Giardia Lamblia: Mammalian cellular toxicity; shares compounds with Giardia FBPA inh-1; mammalian cell viability counter-screen, qHTS; Potency, µM (top dose mostly 57.5 µM), without a hit: at the top dose viability change, negative = toxicity, hits mostly inhibitors; hit rate 4% among 1,500;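 also: Chinese hamster ovary cells used as mammalian cytotoxicity surrogate; viability measured as cellular ATP by luminescence; compound exposure lasted 48 h before reading; nearly all actives have a fitted effect of over 60% in size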
Giardia FBPA inh-2: qHTS Assay for Inhibitors of Fructose-1,6-bisphosphate Aldolase from Giardia Lamblia: Primary screen confirmation. purified Giardia aldolase enzyme activity, qHTS. Potency, µM (doses to about 57.5 µM), for inactives: top-dose activity change, negative = inhibition, hits mostly inhibitors. hit rate 5% among 1,500. AID 2787, 2010. shares compounds with Giardia FBPA inh-1; also: nearly all actives have a fitted effect of over 45% in size
Rabbit aldolase: qHTS Assay for Inhibitors of Fructose-1,6-bisphosphate Aldolase from Giardia Lamblia: Rabbit FBPA Selectivity. shares compounds with Giardia FBPA inh-1. Rabbit muscle FBPA enzyme inhibition, selectivity counter-screen. Potency, µM (series often up to 57.5 µM), without a hit: top-dose activity, negative = inhibition, actives largely listed as inhibitors. hit rate 4% among 1,500; also: nearly all actives have a fitted effect of over 60% in size
Target sequence (P00883 whole entry, looked up): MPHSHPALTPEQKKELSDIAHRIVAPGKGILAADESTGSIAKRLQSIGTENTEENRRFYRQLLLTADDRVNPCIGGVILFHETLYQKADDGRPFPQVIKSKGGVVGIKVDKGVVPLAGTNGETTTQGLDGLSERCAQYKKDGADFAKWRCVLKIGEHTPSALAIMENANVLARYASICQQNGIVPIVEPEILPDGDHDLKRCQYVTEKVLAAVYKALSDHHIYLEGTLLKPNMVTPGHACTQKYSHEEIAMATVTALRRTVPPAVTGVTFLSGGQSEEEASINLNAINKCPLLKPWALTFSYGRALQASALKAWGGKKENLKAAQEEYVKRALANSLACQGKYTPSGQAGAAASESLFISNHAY
GAPDH counter: qHTS Assay for Inhibitors of Fructose-1,6-bisphosphate Aldolase from Giardia Lamblia: Coupling assay counterscreen confirmation. shares compounds with Giardia FBPA inh-1. GAPDH coupling enzyme counterscreen, biochemical, qHTS. Potency, µM (doses to about 57.5 µM), for inactives: at the highest dose activity change, negative = inhibition, most hits filed as inhibitors. hit rate 6% among 1,500; also: nearly all actives have a fitted effect of over 55% in size
* marks the source's active call; other numbers are inactive results; ! = not confirmed by another sample; [ ] = dose if it differs, or a comment. Most compounds without a hit are left out; they make up all but 3.3% or so of the library. Unless noted, calls follow the shape of the dose curve; as a rule, active = well fitted curve in the direction sought with a large enough effect; inconclusive = small, poorly fitted or top-dose-only effect, or another doubt; inactive = no such curve, though single readings can be large; an effect the other way counts as inactive or inconclusive. % is scaled to controls: 0 for no effect and ±100 for the full control effect; potency is read from the fitted curve at half-maximal effect.

What do the screens show for `Cc1ccc(Nc2nc(NCCO)c3ccccc3n2)cc1C`?
Sm TGR block: -9%; LmPK inh: -3%; Giardia FBPA inh-1: 25µM*; Tb PYK inh: 1%; RE007 growth inh: -20%; Giardia growth: 4%[10.4 µM]; Mammalian tox: inconclusive; Giardia FBPA inh-2: -2%; Rabbit aldolase: 4%; GAPDH counter: -16%

Results for COc1cccc(NC2=C(C#N)C(=O)NC(c3cccc(OC)c3O)S2)c1 (configuration not stated) ?
Sm TGR block: 7.9µM*; LmPK inh: 2%; Giardia FBPA inh-1: 16µM*; Tb PYK inh: -9%; RE007 growth inh: 9%; Giardia growth: inconclusive; Mammalian tox: 3%; Giardia FBPA inh-2: inconclusive; Rabbit aldolase: -2%; GAPDH counter: -25%

Results for Cc1ccc(OCCCc2c(C)n[nH]c2C)cc1 ?
Sm TGR block: 19%; LmPK inh: 6%; Giardia FBPA inh-1: -16%; Tb PYK inh: 0%; RE007 growth inh: 15%

How did Cc1ccc(NNC(=O)c2c(C)noc2C)cc1Cl do in these assays?
Sm TGR block: inconclusive; LmPK inh: -2%; Giardia FBPA inh-1: -5%; Tb PYK inh: 1%; RE007 growth inh: 36%

How did O=C(N/N=C/c1ccccn1)c1cccs1 do in these assays?
Sm TGR block: 2%; LmPK inh: -5%; Giardia FBPA inh-1: 13µM*; Tb PYK inh: 0%; RE007 growth inh: -14%; Giardia growth: -25%; Mammalian tox: -5%; Giardia FBPA inh-2: 1%; Rabbit aldolase: -2%; GAPDH counter: -1%

How did CCOc1ccc(-n2c(Cc3cc(=O)[nH]c(=O)[nH]3)nnc2SCc2cccnc2)cc1 do in these assays?
Sm TGR block: 9%; LmPK inh: -13%; Giardia FBPA inh-1: -7%

What do the screens show for `COc1ccc(CNc2nc(-c3cccnc3)nn2C(C)=O)cc1`?
Sm TGR block: 21%; LmPK inh: -1%; Giardia FBPA inh-1: 2%; Tb PYK inh: -3%; RE007 growth inh: -6%

What do the screens show for `Cc1cc(C)cc(-n2c(SCC(=O)NCc3ccc4c(c3)OCO4)nc3ccccc3c2=O)c1`?
Sm TGR block: 2%; LmPK inh: 0%; Giardia FBPA inh-1: 8%; Tb PYK inh: -2%; RE007 growth inh: 7%

Results for CC1CC(=O)N(Cc2ccccc2)c2ccccc2N1C=O (configuration not stated) ?
Sm TGR block: -2%; LmPK inh: -3%; Giardia FBPA inh-1: 6%; Tb PYK inh: 5%; RE007 growth inh: 10%

What do the screens show for `C=CCSC1=N/C(=C\C=C\c2ccco2)C(=O)S1`?
Sm TGR block: inconclusive; LmPK inh: 10%; Giardia FBPA inh-1: 6.3µM*; Tb PYK inh: -5%; RE007 growth inh: -6%; Giardia growth: 16%; Mammalian tox: 14%; Giardia FBPA inh-2: -10%; Rabbit aldolase: 11%; GAPDH counter: 1%

Results for S=C(NCc1cccnc1)Nc1ccc(Oc2ccccc2)cc1 ?
Sm TGR block: -12%; LmPK inh: 0%; Giardia FBPA inh-1: 0%; Tb PYK inh: -9%; RE007 growth inh: -20%

How did Cc1oc(CSCCSCc2cc(C(=O)O)c(C)o2)cc1C(=O)O do in these assays?
Sm TGR block: inconclusive; LmPK inh: 2%; Giardia FBPA inh-1: 14µM*; Tb PYK inh: 13%; RE007 growth inh: 4%; Giardia growth: 61%; Mammalian tox: 9%; Giardia FBPA inh-2: -1%; Rabbit aldolase: -7%; GAPDH counter: 11%

How did CC(C(Sc1ccccc1N)c1ccccc1)[N+](=O)[O-] (configuration not stated) do in these assays?
Sm TGR block: 0%; LmPK inh: 6%; Giardia FBPA inh-1: 20µM*; Tb PYK inh: 25µM*; RE007 growth inh: -29%; Giardia growth: inconclusive; Mammalian tox: 32µM*; Giardia FBPA inh-2: 5%; Rabbit aldolase: 9%; GAPDH counter: -4%

Results for CCN(CC)S(=O)(=O)c1cccc2cccnc12 ?
Sm TGR block: -16%; LmPK inh: 7%; Giardia FBPA inh-1: -8%; RE007 growth inh: 8%[3.69 µM]

How did Cc1cc(C)c(C)c(S(=O)(=O)NCCCN2CCOCC2)c1C do in these assays?
Sm TGR block: 1%; LmPK inh: -3%; Giardia FBPA inh-1: 2%; Tb PYK inh: -7%; RE007 growth inh: 2%

Results for CCN(CC)S(=O)(=O)c1ccc(/C=C/C(=O)OCC(=O)c2c(N)n(C)c(=O)n(C)c2=O)cc1 ?
Sm TGR block: -5%; LmPK inh: 0%; Giardia FBPA inh-1: -3%; Tb PYK inh: 2%; RE007 growth inh: -17%

How did Cc1ccc(O)c(N=Cc2cccs2)c1 do in these assays?
Sm TGR block: 1%; LmPK inh: 1%; Giardia FBPA inh-1: 20µM*; Tb PYK inh: 3%; RE007 growth inh: -29%; Giardia growth: 3%; Mammalian tox: 13%; Giardia FBPA inh-2: 35µM*; Rabbit aldolase: 40µM*; GAPDH counter: 50µM*

How did O=C1NC(=O)C(c2ccccc2[N+](=O)[O-])=C1Nc1ccc(O)c(Cl)c1 do in these assays?
Sm TGR block: 7.1µM*; LmPK inh: 1%; Giardia FBPA inh-1: 25µM*!; Tb PYK inh: -10%; RE007 growth inh: 1%[18.4 µM]; Giardia growth: -16%; Mammalian tox: -4%; Giardia FBPA inh-2: inconclusive; Rabbit aldolase: inconclusive; GAPDH counter: -19%
